Screening data (PubChem)
COUP-TFII inh – blocks human COUP-TFII nuclear receptor | P24468 | HEK293T NGFI-A luciferase reporter, luminescence | inhibition, % at 8.6 µM | 370,000 compounds, 0.7% hits | AID 686940;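 active = inhibition above a per-plate cutoff, mean inhibition of test wells between control levels plus 3 SD, cut at about 38% in these data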;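 also: cells cotransfected with COUP-TFII expression vector driving the NGFI-A reporter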
SRC3 inh – human NCOA3 inhibition; Q9Y6Q9; HEK293 GAL4-SRC3 luciferase reporter, luminescence; inhibition, % at 3.6 µM; 360,000 compounds, 0.17% hits; AID 588352;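 active = inhibition above a per-campaign cutoff, the mean of all compounds plus 3 SD, cut at about 60% in these data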;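 also: higher means less SRC3-driven luciferase light from the GAL4 reporter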
NCOA2 inhibitor – human SRC2 (NCOA2) inhibition. inhibition, % at 9 µM. AID 651957. HEK293 GAL4-SRC2 luciferase reporter, luminescence. 370,000 compounds, 0.17% hits. Q15596;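 active = inhibition above the mean inhibition of all tested compounds plus 3 SD, set per campaign, cut at about 52% in these data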
NR5A2 inv ag – inverse agonists of human LRH-1 (NR5A2) | O00482 | HEK293T StAR-luciferase reporter, LRH-1 transfected, 24 h | inhibition, % at 3.6 µM | 360,000 compounds, 0.13% hits;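 active = inhibition above the mean inhibition of all tested compounds plus 3 SD, cut at about 73% in these data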
Target sequence (O00482 whole entry, looked up): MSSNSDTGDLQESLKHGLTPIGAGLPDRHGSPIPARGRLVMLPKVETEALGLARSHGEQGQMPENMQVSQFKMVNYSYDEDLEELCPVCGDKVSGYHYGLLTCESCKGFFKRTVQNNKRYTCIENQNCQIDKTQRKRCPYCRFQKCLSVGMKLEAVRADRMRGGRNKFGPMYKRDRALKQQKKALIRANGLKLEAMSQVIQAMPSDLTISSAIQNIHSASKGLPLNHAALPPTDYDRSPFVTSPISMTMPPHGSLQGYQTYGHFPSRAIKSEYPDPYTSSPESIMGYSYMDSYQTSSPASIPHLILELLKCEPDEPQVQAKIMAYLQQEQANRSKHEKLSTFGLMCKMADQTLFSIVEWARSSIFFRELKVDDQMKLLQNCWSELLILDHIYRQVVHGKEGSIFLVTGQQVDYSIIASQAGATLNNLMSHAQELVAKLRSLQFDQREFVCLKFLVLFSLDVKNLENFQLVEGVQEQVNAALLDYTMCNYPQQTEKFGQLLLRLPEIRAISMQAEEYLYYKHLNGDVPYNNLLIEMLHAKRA
NCOA1 inh – human NCOA1 inhibition; Q15788; HEK293 GAL4-SRC1 luciferase reporter, luminescence; inhibition, % at 3.6 µM; 360,000 compounds, 0.12% hits;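 active = inhibition above the campaign mean plus 3 SD, with each screening campaign given its own cutoff, cut at about 60% in these data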
VP16 Luc counter – VP16 inhibition counter-screen for COUP-TFII. shares compounds with COUP-TFII inh. HEK293 Gal4-VP16 luciferase reporter, luminescence. inhibition, % at 8.5 µM. 2,500 compounds, 25% hits; in the data active = inhibition above about 13%
NR2F2 inh conf – COUP-TFII (NR2F2) inhibition, confirmation assay | shares compounds with COUP-TFII inh | HEK293 NGFI-A luciferase reporter, luminescence | inhibition, % at 8.5 µM | 2,500 compounds, 45% hits;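 active = mean inhibition over three repeats above a set limit taken from the earlier primary screen, cut at about 38% in these data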
Of the large screens only hits and unclear results are named; the others gave an inactive call (follow-up assays come after a bar, where shown). Shown are actives, neighbours in structure and some others; about 0.83% of the full set was active somewhere.

Cc1ccc(S(=O)(=O)N(C)Cc2ccc(C(=O)N/N=C/c3ccc(OC(F)F)cc3OC(F)F)cc2)cc1	COUP-TFII inh 70 | VP16 Luc counter inactive | NR2F2 inh conf 74
COc1ccc(C(=O)Nc2ccc(N3CCN(Cc4ccccc4)CC3)cc2)cc1	none
CN(c1cccnc1)c1ncnc2[nH]ncc12	none
Cc1ccc(S(=O)(=O)N(C)c2ccc(C(=O)N3CCN(Cc4ccc5c(c4)OCO5)CC3)cc2)cc1	COUP-TFII inh 56 | VP16 Luc counter inactive | NR2F2 inh conf 39
Cc1ccc(CN2CCCCC(NC(=O)c3ccc(N(C)C)cc3)C2=O)cc1 (stereo unspecified)	none (no result: SRC3 inh, NR5A2 inv ag, NCOA1 inh)
O=C(NN=Cc1ccco1)c1cccnc1	none (no result: SRC3 inh, NR5A2 inv ag, NCOA1 inh)
COc1ccc(CCNc2ncnc3c2oc2ccccc23)cc1OC	COUP-TFII inh 76.0 | VP16 Luc counter inactive | NR2F2 inh conf 72.5
CCOC(=O)SC1=N/C(=C\c2ccc(N(C)C)cc2)C(=O)S1	none
O=S(=O)(/C(=C/c1ccc(C(F)(F)F)cc1)c1nc2ccccc2[nH]1)c1ccccc1	COUP-TFII inh 49 | VP16 Luc counter 67 | NR2F2 inh conf 62
C=C1C(=O)[C@@]23[C@H](O)C[C@@H]4C(C)(C)CC[C@H](O)[C@]4(C)[C@@H]2C[C@H](O)[C@@H]1[C@H]3O	none
Cc1ccc(NC(=S)NNC(=O)CSc2nc3ccccc3c(=O)n2-c2ccc(Cl)cc2)cc1	none (no result: SRC3 inh, NR5A2 inv ag, NCOA1 inh)
O=C1NCCN1CCN1CCC(c2cn(-c3ccc(F)cc3)c3ccc(Cl)cc23)CC1	COUP-TFII inh 43 (no result: SRC3 inh, NR5A2 inv ag, NCOA1 inh) | VP16 Luc counter inactive | NR2F2 inh conf inactive
COc1ccc(C(=O)Nc2ccc(Cl)c(S(=O)(=O)Nc3ccccc3OC)c2)cc1	COUP-TFII inh 63 | VP16 Luc counter inactive | NR2F2 inh conf 67
COc1ccc(OCCN2CCN(S(=O)(=O)c3ccccc3C#N)CC2)cc1	none
NS(=O)(=O)c1ccc(CCNC(=O)CN2CCC(Cc3ccccc3)CC2)cc1	COUP-TFII inh 38 | VP16 Luc counter inactive | NR2F2 inh conf inactive
Cc1ccc(C(=O)Nc2ccc(C)c(S(=O)(=O)Nc3ccccc3Cl)c2)s1	none
COc1cc(CC(=O)Nc2cccc(S(=O)(=O)N(C)c3ccccc3)c2)cc(OC)c1OC	COUP-TFII inh 39 | VP16 Luc counter inactive | NR2F2 inh conf inactive
O=C(Nc1cccc(S(=O)(=O)N2CCCCC2)c1)c1ccc(OCC2CCCO2)cc1 (stereo unspecified)	none
O=C(O)c1ccc(S(=O)(=O)N2CCCc3ccccc32)cc1	none
COc1ccc(NC(=O)[C@@H]2CCCN2S(=O)(=O)c2cccc3cccnc23)cc1	none
OC[C@@H]1CN(Cc2ccc(-c3ccccc3)cc2)C[C@H](n2cnc3c(NC4CCC4)ncnc32)O1	COUP-TFII inh 68.8 | VP16 Luc counter inactive | NR2F2 inh conf 44.8
O=C(CCCN1C(=O)/C(=C/c2ccccc2Cl)SC1=S)NNC(=O)c1ccccc1Cl	COUP-TFII inh 69.3, NCOA2 inhibitor 83.1 | VP16 Luc counter 69.1 | NR2F2 inh conf 70.5
O=C(COc1ccc(Nc2ccccc2)cc1)Nc1ccncc1	COUP-TFII inh 48 | VP16 Luc counter inactive | NR2F2 inh conf inactive
C=CC(=O)N1C/C(=C/c2ccc(Cl)cc2)C(=O)/C(=C\c2ccc(Cl)cc2)C1	COUP-TFII inh 90, NCOA2 inhibitor 60 | VP16 Luc counter 85 | NR2F2 inh conf 102
CN1C(=O)[C@@]2(C3=C(CCCC3=O)OC3=C2C(=O)OC2(CCCCC2)C3)c2ccccc21	none (no result: SRC3 inh, NR5A2 inv ag, NCOA1 inh)
CCCCCCCCn1ccc(=N)cc1	COUP-TFII inh 42 | VP16 Luc counter inactive | NR2F2 inh conf inactive
CC(C)CCOc1cccc(OCC(=O)Nc2ccncc2)c1	COUP-TFII inh 62 | VP16 Luc counter inactive | NR2F2 inh conf 55
C=CCCC1CN(Cc2ccc(OC)cc2)S(=O)(=O)c2c(NCc3cc(OC)c(OC)c(OC)c3)cccc2O1 (stereo unspecified)	COUP-TFII inh 43 (no result: SRC3 inh, NR5A2 inv ag, NCOA1 inh) | VP16 Luc counter inactive | NR2F2 inh conf inactive
